# From PubChem BioAssay
# TGFb SMAD3 inh = TGF-b pathway inhibition | HepG2 CAGA-GFP TGF-b/SMAD3 reporter, GFP fluorescence, 18 h; TGF-beta stimulated, 500 pg/mL final | Potency, µM (doses to about 46.1 µM), for the others: at the highest dose activity, negative = inhibition, most hits filed as inhibitors | 410,000 compounds, 1.2% hits | AID 588855; further: potency means the concentration at half of the fitted maximal effect; on the % scale 0 is the no-effect control and ±100 the full control effect; nearly all actives have a fitted effect of over 65% in size
#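 Cell-based qHTS in HEPG2 carrying a CAGA-GFP Smad reporter; compounds added before 500 pg/mL final TGF-beta, 18 h incubation at 37 degrees C, GFP fluorescence quantified per cell by imaging cytometry.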
# HepG2 tox = counter-screen for TGF-b inhibitors: cytotoxicity in HepG2 cells. 410,000 compounds, 0.76% hits. Potency, µM (doses to about 46.1 µM), inactives show at the top dose activity change, negative = cytotoxicity, hits mostly cytotoxic. HepG2 CAGA-GFP viability, ATP luminescence, 18 h. AID 588856; further: potency means the concentration at half of the fitted maximal effect
#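 CellTiter-Glo luminescence gave cytotoxicity after 18 hours at 37 degrees C. The cells were HepG2 CAGA-GFP in 1% FBS DMEM, stimulated with 500 pg/mL TGF-beta after compound addition. %Activity was normalised to no-cell wells (complete cell-killing) and DMSO (no toxicity), and curves were fitted and classified.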
# TDP1 cell noCPT = qHTS for Inhibitors of human tyrosyl-DNA phosphodiesterase 1 (TDP1): qHTS in cells in absence of CPT | DT40 Tdp1-/- hTDP1 cells, no CPT, ATP luminescence, 48 h | Potency, µM (titrated, usually from 46.2 µM), without a hit: at the top dose activity change, negative = growth inhibition, most hits filed as inhibitors | 420,000 compounds, 15% hits | AID 686978, 2013; further: potency means the concentration at half of the fitted maximal effect; on the % scale 0 is the no-effect control and ±100 the full control effect; nearly all actives have a fitted effect of over 55% in size
#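 Seeded 400 DT40-hTDP1 cells/well (vehicle DMSO, no 20 nM CPT); pinned compounds; ≥48 hr at 37 °C; CellTiter-Glo luminescence as viability measure.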
# IL-1B inflam inh = inflammasome signaling inhibition, IL-1 beta readout | activity change, % at 57.5 µM | THP-1 LPS/ATP IL-1B secretion, AlphaLISA, 16 h; active compounds read low | 360,000 compounds, 4.7% hits | AID 743279; in the data active means activity change below about -50%; inconclusive means mostly about -30% to -49%; further: on the % scale 0 is the no-effect control and ±100 the full control effect
#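 Secreted IL-1B measured by AlphaLISA bead assay after 16 h compound exposure of THP-1 cells; compounds (final up to 57.5 uM) added 1 h before LPS (250 ng/mL) and ATP (1.25 mM) stimulation; lower signal means less secretion.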
# TDP1 cell CPT = DT40-hTDP1 cell growth loss with CPT. Potency, µM (top dose mostly 46.2 µM), without a hit: top-dose activity change, negative = growth inhibition, actives largely listed as inhibitors. 420,000 compounds, 12% hits. AID 686979. chicken DT40 Tdp1-/-;hTDP1 cells + 20 nM CPT, ATP luminescence, 48 h; further: potency means the concentration at half of the fitted maximal effect; on the % scale 0 is the no-effect control and ±100 the full control effect; nearly all actives have a fitted effect of over 55% in size
#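 Chicken DT40 Tdp1-/- cells complemented with human TDP1, 400 cells/well, exposed to compounds plus 20 nM camptothecin for at least 48 h at 37 C; viability read as ATP content by CellTiter-Glo luminescence.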
# TDP1 block = inhibitors of human tyrosyl-DNA phosphodiesterase TDP1; Potency, µM (top dose mostly 130 µM), for inactives: at the top dose activity change, negative = inhibition, usual class: inhibitors; 350,000 compounds, 0.28% hits; recombinant TDP1, AlphaScreen DNA substrate cleavage; Q9NUW8; AID 485290; further: potency means the concentration at half of the fitted maximal effect; on the % scale 0 is the no-effect control and ±100 the full control effect; nearly all actives have a fitted effect of over 40% in size
# Target sequence (Q9NUW8 whole entry, looked up): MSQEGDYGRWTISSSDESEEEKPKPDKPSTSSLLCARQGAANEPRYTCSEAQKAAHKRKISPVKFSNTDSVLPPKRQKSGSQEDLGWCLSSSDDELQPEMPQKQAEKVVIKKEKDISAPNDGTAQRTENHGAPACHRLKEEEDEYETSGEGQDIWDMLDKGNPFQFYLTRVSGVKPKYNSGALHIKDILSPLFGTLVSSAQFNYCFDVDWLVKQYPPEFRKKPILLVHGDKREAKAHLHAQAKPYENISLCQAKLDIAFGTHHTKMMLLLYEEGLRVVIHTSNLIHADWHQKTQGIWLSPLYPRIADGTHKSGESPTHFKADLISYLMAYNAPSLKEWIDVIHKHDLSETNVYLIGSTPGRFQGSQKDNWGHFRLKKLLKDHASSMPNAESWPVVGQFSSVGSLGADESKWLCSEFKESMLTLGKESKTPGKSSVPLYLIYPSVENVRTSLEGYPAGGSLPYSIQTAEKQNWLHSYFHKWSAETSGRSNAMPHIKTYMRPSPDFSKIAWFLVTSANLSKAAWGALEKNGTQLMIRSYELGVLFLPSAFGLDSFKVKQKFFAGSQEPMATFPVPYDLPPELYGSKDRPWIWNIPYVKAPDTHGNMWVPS
#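 Enzyme-compound mixtures sat 15 min at room temperature, followed by a 5 min reaction with 15 nM final substrate and 10 min with AlphaScreen beads. Recombinant human Tdp1 was used at 1 nM final.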
# An asterisk follows results filed as active; ? = inconclusive; / = no result shown; [ ] = another dose, or the depositor's remark. This is a sample that favours compounds with a hit; in the whole collection about 18% have one here. Unless noted, the call rests on the fitted dose curve; in most records, active means well fitted curve in the direction sought with a large enough effect; inconclusive means small, poorly fitted or top-dose-only effect, or another doubt; inactive means no such curve, though single readings can be large; an effect the other way counts as inactive or inconclusive.
SMILES,TGFb SMAD3 inh,HepG2 tox,TDP1 cell noCPT,IL-1B inflam inh,TDP1 cell CPT,TDP1 block
C=CCOC(=O)C1=C(C)OC(N)=C(C#N)C1c1c(C)nn(-c2ccccc2)c1Cl (stereo not given),-24.6%,-1.4%,9.2µM*,-12.5,?,6.3%
COc1cccc(NC(=O)c2sc3nc(C)c(C(=O)Nc4ccc(Cl)cc4)c(-c4ccc(Br)cc4)c3c2N)c1,20.8%,0.9%,7.31µM*,/,?,2.9%
COc1ccc(-n2ncc(C(=O)NC3CC3)c2C2CCN(C(=O)OC(C)(C)C)CC2)cc1,0.4%,-13.2%,-0.7%,14.2,-20.2%,2.4%
Cc1ccc2c(C)nc(Nc3nc(CSc4nc5ccccc5[nH]4)cc(=O)[nH]3)nc2c1,?,-41.2%,11.6µM*,-86.3*,11.6µM*,-3.9%
CC(=O)Nc1ccc(NC(=O)C2CCCN(C(=O)c3ccc(Cl)cc3)C2)cc1 (stereo not given),37.2%,2.3%,-28.2%,23.4,-7.9%,2.5%
COc1cccc(CNC(=O)C(C)n2ccc3cc(S(=O)(=O)N4CCCCCC4)ccc32)c1 (stereo not given),-27.1%,-25.8%,14.6µM*,-26.7,5.17µM*,4.3%
COc1cc(-c2nc(-c3ccccc3)c(-c3cccs3)[nH]2)cc(OC)c1OC,7.3%,-24.7%,23.1µM*,?,16.4µM*,2.0%
CCN1C[C@@H]2[C@@H]3C(=O)N(Cc4ccccc4)C(=O)[C@@H]3[C@](Cc3ccccc3)(C1=O)N2C(=O)c1ccc(C(C)(C)C)cc1,1.3%,0.9%,18.4µM*,-13.5,16.4µM*,/
Cc1nc2sc(C(N)=O)c(N)c2c2c1CCCC2,?,20µM*,?,-94.5*,?,-1.4%
Cc1ccccc1OCC(=O)NCCCNC(=O)c1cccnc1,-1.5%,3.7%,-5.5%,-9.5,-15.7%,0.2%
Cc1sc2ncnc(N3CCCC(C)C3)c2c1C (stereo not given),-0.3%,-29.8%,?,38.6,?,0.0%
COc1ccc(NC(=O)c2cccc3c(-c4cnn(C)c4)coc23)cc1,19.2%,-20.3%,23.1µM*,?,?,/
CCN(c1ccccc1)S(=O)(=O)c1ccc(C(=O)N2CCN(c3ccccc3F)CC2)cc1,-25.2%,-16.7%,20.6µM*,-5.0,?,/
COc1ccc2c(c1)c(=O)c(C(=O)c1ccc(F)cc1)cn2CC(=O)Nc1ccc(F)cc1,-9.6%,-26.6%,?,-24.1,?,6.6%
Cc1ccc(/C=C(\NC(=O)c2ccccc2)C(=O)NC2CCN(Cc3ccccc3)CC2)o1,?,-44.4%,5.4%,-20.7,2.8%,2.4%
Cc1ccc(CNc2ncnc3sc(C(=O)N4CCC(N5CCCC(O)C5)CC4)c(C)c23)o1 (stereo not given),/,/,2.5%,/,2.2%[9.04 µM],/
Cn1c(=S)c2[nH]c(SCCN)nc2n(C)c1=O,-7.5%,-27.6%,5.8µM*,22.6,5.8µM*,/
CCCC(=O)N1CCN(c2ccc(NC(=O)C(C)(C)C)cc2Cl)CC1,5.7%,3.7%,?,0.5,20.6µM*,-1.3%
CCN(CC)c1cc2c(c3c1ccn3C)C1CCC2C1 (stereo not given),-22.0%,-29.7%,?,21.3,25.9µM*,/
Cc1ccc2c(c1)N(C(=O)CCC(=O)NCCCN1CCN(C)CC1)CCO2,-1.5%,-1.1%,-26.1%,12.2,-0.1%,/
CCC(Sc1ncnc2sc3c(c12)CCCC3)C(=O)OCC(C)C (stereo not given),0.4%,3.1%,?,/,25.9µM*,/
O=[N+]([O-])c1ccc(NNS(=O)(=O)c2cc(Cl)ccc2Cl)nc1,1.5%,0.8%,?,-4.8,20.6µM*,4.9%
O=S(=O)(Nc1cccc(S(=O)(=O)N2CCCCC2)c1)c1ccccc1F,8.9%,-33.7%,-31.5%,14.9,-26.9%,3.7%
CC(=O)c1ccc(N2CCN(C(=O)c3ccco3)C(C)C2)c(F)c1 (stereo not given),-0.4%,11.5%,25.9µM*,-4.6,?,-2.3%
CCn1cc(C(=O)O)c(=O)c2cc(F)c(N3CCN(C(=S)Nc4ccc(OC)cc4)CC3)cc21,-0.3%,-12.6%,?,?,?,/
SMILES,TGFb SMAD3 inh,HepG2 tox,TDP1 cell noCPT,IL-1B inflam inh,TDP1 cell CPT,TDP1 block
Cc1cccc([N+](=O)[O-])c1NC(=O)CN(Cc1ccccc1)Cc1ccccc1,0.0%,14.5%,20.6µM*,?,25.9µM*,9.5%
Brc1ccc(C2C3=C(Nc4ncnn42)c2ccccc2OC3c2ccncc2)cc1 (stereo not given),?,-53.8%,?,?,?,6.1%
Cc1cc(C)cc(NC(=O)C(=O)NCC2CCCN2S(=O)(=O)c2cccs2)c1 (stereo not given),10.1%,-8.9%,10.3µM*,-4.9,7.31µM*,/
CC(=O)N1c2ccc(S(=O)(=O)N(C)Cc3ccccc3)cc2CC1C (stereo not given),-5.6%,-1.8%,20.6µM*,-15.1,-19.9%,1.1%
CC(C(=O)NC(C)(C)C)n1c(-c2ccccc2)nc2ccccc21 (stereo not given),/,/,-5.1%,-19.1,6.5%,/
COc1cc(OC)cc(-c2nc3ccccc3c(=O)n2OC(=O)c2ccccc2C)c1,?,-38.9%,-25.6%,-61.2*,?,1.1%
O=C(CSc1ccc2c(c1)OCCO2)N1CCN(c2ccccc2O)CC1,?,4.7%,23.1µM*,0.4,23.1µM*,-1.1%[0.505 µM]
CC(=O)N[C@@H](C)C(=O)NCC1Cc2cc(C)cc(-c3cnccn3)c2O1 (stereo not given in full),/,/,-1.7%,/,-2.4%[9.04 µM],/
Cc1nn(CC(=O)NCc2cc3ccccc3[nH]2)c(C)c1[N+](=O)[O-],2.4%,-33.9%,-20.5%,-65.2*,-25.7%,5.5%
O=CNNC(=O)c1cccc([N+](=O)[O-])c1,0.0%,-27.1%,14.7%,37.8,8.1%,-12.6%
O=S(=O)(/C=C/c1ccccc1)N1CCC(n2c(C3CCCO3)nc3cccnc32)CC1 (stereo not given),/,/,-14.8%,/,10.9%[9.04 µM],/
COc1ccccc1-c1ccc([C@@H]2C[C@H]3[C@H](CON3C)CN2C(=O)c2ccc(-c3ccccc3)cc2)cc1,-2.6%,-15.9%,?,-19.3,?,/
CC1(C)CC2(CC(c3cccs3)c3cc(Cl)c(O)cc3O2)NC(=S)N1 (stereo not given),-1.9%,5.6%,7.31µM*,17.4,8.2µM*,8.0%
N/C(=N\OC(=O)c1ccccc1Cl)c1ccncc1,-8.1%,6.7%,-14.4%,28.7,-27.6%,-8.3%
c1ccc(Nc2nc(N3CCCCC3)nc(N3CCNCC3)n2)cc1,-2.1%,11.2µM*,18.4µM*,-65.3*,29.1µM*,4.0%
